A number with no mark means an inactive call.

For this assay, the system named is Vero E6 infected with SARS-CoV-2. The assay can be described thus: inhibition of SARS-CoV-2 cytopathic effect; higher = more antiviral protection, active = above 15. Conditions: 48 h. Background: Damage to the host cells serves as the signal in cytopathic effect assays.

Take `CCCCCCCCCCCCCCCc1cccc(OCC(=O)NCCO)c1`: the “inhibition of SARS-CoV-2 cytopathic effect” value (“inhibition” below) (1 nM) was -0.98%; the “inhibition” value (8.33 nM) was -2.66%; the “inhibition” value (100 nM) was -0.69%; the “inhibition” value (833.33 nM) is 1.46%; the “inhibition” value (10000 nM) was -1.78%.

Take `O=C1CS[C@@H](c2ccccc2Cl)c2cc(Cl)ccc2N1` (racemic): the “inhibition” value is, setting by setting: (1 nM) 1.66%; (8.33 nM) -2.6%; (100 nM) -1.47%; (833.33 nM) 5.44%; (10000 nM) 7.2%.

As to `O=C(O)c1ccc(-c2c[nH]c3ncc(-c4ccccc4)cc23)cc1C1CCCC1`, the “inhibition” value by setting is: (1 nM) 4.37%; (8.33 nM) 5.26%; (100 nM) 0.74%; (833.33 nM) 1.88%; (10000 nM) -0.09%.

As to `Cc1cnc(C(=O)O)c[n+]1[O-]` [acipimox], the “inhibition” value reads like this: (1 nM) -1.88%; (8.33 nM) -0.46%; (100 nM) -1.4%; (833.33 nM) -2.17%; (10000 nM) -1.06%.

For the molecule `CSc1ccc2c(c1)N(CCC1CCCCN1C)c1ccccc1S2` (stereo not given) [thioridazine], the “inhibition” value is 1.41% (1 nM); 3.38% (8.33 nM); -2.55% (100 nM); 1.05% (833.33 nM); 41.9% (active) (10000 nM).

Take `O=C(/C=C/c1ccccc1)NC(NC(=S)Nc1cccc2cccnc12)C(Cl)(Cl)Cl` (stereo not given) [salubrinal]: the “inhibition” value was 3.2% (1 nM); 0.1% (8.33 nM); 1.16% (100 nM); -0.28% (833.33 nM); 1.23% (10000 nM).

Turning to `CC(C)(C)c1ccc(S(=O)(=O)/C=C/C#N)cc1`, the “inhibition” value runs as follows: (1 nM) 2.15%; (8.33 nM) 0.27%; (100 nM) 0.24%; (833.33 nM) 5.32%; (10000 nM) -2.36%.

The values above are taken from the supplement of paper PMC13380429.
